Test results as given in PubChem BioAssay AID1159580 (chemical genetic matrix, 2015).
Where “and” joins values, the source holds several entries; their conditions need not be identical. Equal entries are not always repeated. The whole screen tested about 5,500 compounds, of which about 2,000 (36%) were called active. Another 18% or so got no clear call; they are omitted. Cut-off read from the data, not from the text of the source: active = normalized growth mostly below about 0.91 (no sharp cut-off); inconclusive = no clear call, values can overlap the other calls; inactive = mostly above about 0.92. The list shows a part of the results.

Assay: chemical genetic growth profiling, strain panel (AID 1159580);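 note: tested at 20 µM; growth read once vehicle control cultures reached saturation at 30 °C; 1 = growth at the plate median or of vehicle wells; lower values mean less growth of the strain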
Conditions: S. cerevisiae deletion strains, growth OD

Measured: normalized growth

C[C@H](N)[C@H](O)c1cccc(O)c1
inactive: locus YAL021C, strain ccr4, stronger effect = lower value 1 | locus YAL026C, strain drs2, stronger effect = lower value 1.01 | locus YAL030W, strain snc1, stronger effect = lower value 1 | locus YBL061C, strain skt5, stronger effect = lower value 1.01 | locus YBR009C, strain hhf1, stronger effect = lower value 1.02 | locus YBR021W, strain FUR4, stronger effect = lower value 1.04 | locus YBR023C, strain chs3, stronger effect = lower value 1.02 | locus YBR171W, strain sec66, stronger effect = lower value 1.02 | locus YBR229C, strain ROT2, stronger effect = lower value 0.992 | locus YBR231C, strain swc5, stronger effect = lower value 1 | locus YBR279W, strain paf1, stronger effect = lower value 1.01 | locus YCL011C, strain gbp2, stronger effect = lower value 1 | locus YCL016C, strain dcc1, stronger effect = lower value 1.02 | locus YCL029C, strain bik1, stronger effect = lower value 0.985 | locus YCL061C, strain MRC1, stronger effect = lower value 1.01 | locus YCL069W, strain vba3, stronger effect = lower value 0.994 | locus YCR088W, strain abp1, stronger effect = lower value 1 | locus YDL005C, strain med2, stronger effect = lower value 1.01 | locus YDL035C, strain GPR1, stronger effect = lower value 0.983 | locus YDL040C, strain nat1, stronger effect = lower value 1 | locus YDL074C, strain BRE1, stronger effect = lower value 1.04 | locus YDL101C, strain DUN1, stronger effect = lower value 0.997 | locus YDL185W, strain tfp1, stronger effect = lower value 0.957 | locus YDL192W, strain arf1, stronger effect = lower value 0.99 | locus YDR001C, strain nth1, stronger effect = lower value 0.999 | locus YDR069C, strain doa4, stronger effect = lower value 1.01 | locus YDR101C, strain arx1, stronger effect = lower value 1 | locus YDR137W, strain rgp1, stronger effect = lower value 1.03 | locus YDR150W, strain NUM1, stronger effect = lower value 0.981 | locus YDR159W, strain sac3, stronger effect = lower value 1.03 | locus YDR162C, strain NBP2, stronger effect = lower value 0.986 | locus YDR195W, strain ref2 1 | locus YDR297W, strain sur2, stronger effect = lower value 1 | locus YDR318W, strain mcm21, stronger effect = lower value 0.997 | locus YDR334W, strain swr1, stronger effect = lower value 0.999 | locus YDR335W, strain msn5, stronger effect = lower value 0.994 | locus YDR388W, stronger effect = lower value 0.987 | locus YDR392W, strain spt3, stronger effect = lower value 1.02 | locus YDR502C, strain sam2, stronger effect = lower value 1 | locus YEL003W, strain gim4, stronger effect = lower value 1.01 | locus YEL037C, strain rad23, stronger effect = lower value 1 | locus YEL061C, strain CIN8 (second series), stronger effect = lower value 0.992 | locus YEL061C, strain CIN8, stronger effect = lower value 0.988 | locus YER015W, strain faa2, stronger effect = lower value 1.01 | locus YER016W, strain bim1, stronger effect = lower value 1.01 | locus YER110C, stronger effect = lower value 0.973 | locus YER111C, strain swi4, stronger effect = lower value 1 | locus YER155C, strain BEM2 (second series), stronger effect = lower value 0.995 | locus YER155C, strain BEM2, stronger effect = lower value 1.01 | locus YER167W, strain BCK2, stronger effect = lower value 0.989 | locus YFR010W, strain ubp6, stronger effect = lower value 1.01 | locus YGL078C, strain dbp3, stronger effect = lower value 0.995 | locus YGL086W, strain mad1, stronger effect = lower value 1.01 | locus YGL167C, strain pmr1, stronger effect = lower value 1.02 | locus YGL173C, strain kem1, stronger effect = lower value 1.01 | locus YGL227W, strain vid30, stronger effect = lower value 1 | locus YGL240W, strain doc1, stronger effect = lower value 1.01 | locus YGL248W, strain PDE1, stronger effect = lower value 1.02 | locus YGL253W, strain hxk2, stronger effect = lower value 1.01 | locus YGR078C, strain PAC10, stronger effect = lower value 1.01 | locus YGR135W, strain pre9, stronger effect = lower value 0.942 | locus YGR252W, strain gcn5, stronger effect = lower value 1.04 | locus YHR013C, strain ard1, stronger effect = lower value 1.02 | locus YHR027C, strain rpn1, stronger effect = lower value 1.02 | locus YHR030C, strain SLT2, stronger effect = lower value 0.979 and 1.02 | locus YHR079C, strain IRE1 (second series), stronger effect = lower value 0.999 | locus YHR079C, strain IRE1, stronger effect = lower value 1.02 | locus YHR094C, strain hxt1, stronger effect = lower value 0.979 | locus YHR129C, strain ARP1, stronger effect = lower value 0.997 | locus YHR142W, strain chs7, stronger effect = lower value 1 | locus YHR200W, strain rpn10, stronger effect = lower value 0.987 | locus YIL066C, strain RNR3, stronger effect = lower value 1 | locus YIL073C, strain SPO22, stronger effect = lower value 0.828 | locus YIL125W, strain kgd1, stronger effect = lower value 0.988 | locus YIR030C, strain dcg1, stronger effect = lower value 0.982 | locus YJL092W, strain hpr5, stronger effect = lower value 1.01 | locus YJL095W, strain BCK1 (second series), stronger effect = lower value 1.01 | locus YJL095W, strain BCK1, stronger effect = lower value 1.01 and 1.04 | locus YJL115W, strain asf1, stronger effect = lower value 1.01 | locus YJL129C, strain trk1, stronger effect = lower value 0.995 | locus YJL134W, strain LCB3, stronger effect = lower value 0.985 | locus YJL154C, strain vps35, stronger effect = lower value 0.997 | locus YJL164C, strain tpk1, stronger effect = lower value 1.01 | locus YJL166W, strain qcr8, stronger effect = lower value 1 | locus YJL168C, strain set2, stronger effect = lower value 0.999 | locus YJL187C, strain SWE1 (second series), stronger effect = lower value 0.996 | locus YJL187C, strain SWE1, stronger effect = lower value 1.01 | locus YJR043C, strain POL32, stronger effect = lower value 1.04 | locus YJR066W, strain TOR1, stronger effect = lower value 0.991 | locus YKL009W, strain mrt4, stronger effect = lower value 0.987 | locus YKL068W, stronger effect = lower value 0.977 | locus YKL085W, strain MDH1 (second series), stronger effect = lower value 0.984 | locus YKL085W, strain MDH1, stronger effect = lower value 0.984 | locus YKL160W, strain elf1, stronger effect = lower value 1 | locus YKR001C, strain vps1, stronger effect = lower value 0.998 | locus YKR026C, strain gcn3, stronger effect = lower value 1.01 | locus YKR091W, strain srl3, stronger effect = lower value 0.998 | locus YLL001W, strain dnm1, stronger effect = lower value 1.01 | locus YLL026W, stronger effect = lower value 1 | locus YLL041C, strain sdh2, stronger effect = lower value 1.01 | locus YLR027C, strain aat2, stronger effect = lower value 1.01 | locus YLR039C, strain RIC1, stronger effect = lower value 0.968 | locus YLR058C, strain SHM2, stronger effect = lower value 0.983 | locus YLR102C, strain apc9, stronger effect = lower value 0.993 | locus YLR113W, strain HOG1, stronger effect = lower value 1.07 | locus YLR221C, strain rsa3, stronger effect = lower value 1.01 | locus YLR258W, strain gsy2, stronger effect = lower value 1 | locus YLR262C, strain YPT6 (second series), stronger effect = lower value 1.03 | locus YLR262C, strain YPT6, stronger effect = lower value 0.963 | locus YLR268W, strain sec22, stronger effect = lower value 1.01 | locus YLR320W, strain mms22, stronger effect = lower value 1.02 | locus YLR330W, strain CHS5, stronger effect = lower value 0.985 | locus YLR342W, strain FKS1 (second series), stronger effect = lower value 0.98 | locus YLR342W, strain FKS1, stronger effect = lower value 1.01 | locus YLR357W, strain rsc2, stronger effect = lower value 0.993 | locus YLR370C, strain arc18, stronger effect = lower value 1.01 | locus YLR371W, strain rom2, stronger effect = lower value 1 | locus YLR384C, strain iki3, stronger effect = lower value 1.01 | locus YLR418C, strain cdc73, stronger effect = lower value 0.983 | locus YML016C, strain PPZ1, stronger effect = lower value 0.995 | locus YML032C, strain rad52, stronger effect = lower value 1.01 | locus YML120C, strain ndi1, stronger effect = lower value 1.01 | locus YML124C, strain tub3, stronger effect = lower value 0.991 | locus YMR058W, strain fet3, stronger effect = lower value 1 | locus YMR078C, strain ctf18, stronger effect = lower value 0.985 | locus YMR125W, strain sto1, stronger effect = lower value 1 | locus YMR129W, stronger effect = lower value 1 | locus YMR205C, strain PFK2, stronger effect = lower value 1.03 | locus YMR223W, strain ubp8, stronger effect = lower value 0.971 | locus YMR231W, strain pep5, stronger effect = lower value 1.02 | locus YMR263W, strain SAP30, stronger effect = lower value 0.995 | locus YMR307W, strain GAS1, stronger effect = lower value 1 | locus YNL067W, strain RPL9B, stronger effect = lower value 1.02 | locus YNL071W, strain lat1, stronger effect = lower value 0.997 | locus YNL153C, strain GIM3, stronger effect = lower value 1.04 | locus YNL183C, strain NPR1, stronger effect = lower value 0.989 | locus YNL209W, strain ssb2, stronger effect = lower value 1.01 | locus YNL233W, strain BNI4, stronger effect = lower value 1.05 | locus YNL248C, strain rpa49, stronger effect = lower value 1.01 | locus YNL250W, strain rad50, stronger effect = lower value 0.993 | locus YNL271C, strain bni1, stronger effect = lower value 0.997 | locus YNL298W, strain CLA4, stronger effect = lower value 0.993 | locus YNL307C, strain MCK1, stronger effect = lower value 1 | locus YNL322C, strain KRE1 (second series), stronger effect = lower value 1.01 | locus YNR049C, strain mso1, stronger effect = lower value 1.01 | locus YNR052C, strain pop2, stronger effect = lower value 0.993 | locus YOL012C, strain htz1 1.01 | locus YOL147C, strain pex11, stronger effect = lower value 0.978 | locus YOR001W, strain rrp6, stronger effect = lower value 1.01 | locus YOR061W, strain CKA2, stronger effect = lower value 0.996 | locus YOR069W, strain VPS5, stronger effect = lower value 0.985 | locus YOR070C, strain gyp1, stronger effect = lower value 1.01 | locus YOR080W, strain dia2, stronger effect = lower value 1.02 | locus YOR083W, strain WHI5, stronger effect = lower value 1.01 | locus YOR106W, strain vam3, stronger effect = lower value 1.02 | locus YOR136W, strain idh2, stronger effect = lower value 1.01 | locus YOR144C, strain elg1, stronger effect = lower value 0.996 | locus YOR184W, strain ser1, stronger effect = lower value 0.989 | locus YOR231W, strain MKK1, stronger effect = lower value 1.06 | locus YOR265W, strain rbl2, stronger effect = lower value 1.01 | locus YOR270C, strain vph1, stronger effect = lower value 1.01 | locus YOR290C, strain snf2, stronger effect = lower value 1.03 | locus YOR316C, strain cot1, stronger effect = lower value 0.99 | locus YPL051W, strain arl3, stronger effect = lower value 1.01 | locus YPL055C, strain LGE1, stronger effect = lower value 1.06 | locus YPL078C, strain atp4, stronger effect = lower value 1.01 | locus YPL106C, strain sse1, stronger effect = lower value 1.03 | locus YPL240C, strain hsp82, stronger effect = lower value 1.01 | locus YPL256C, strain CLN2, stronger effect = lower value 1.04 | locus YPR119W, strain clb2, stronger effect = lower value 0.995 | locus YPR141C, strain kar3, stronger effect = lower value 0.978 | locus YPR163C, strain tif3, stronger effect = lower value 0.987 | locus YPR167C, strain met16, stronger effect = lower value 1 | strain wtn01, stronger effect = lower value 0.998
